{
  "source": "PubChem BioAssay AID2314",
  "about": "(National Center for Advancing Translational Sciences (NCATS), 2010)",
  "note": "Among all 300,000 compounds or so, about 37,000 (12%) were called active. Many of the other results were omitted from the sample, so actives are more common in it than they were. A number with no mark means an inactive call. No stated cut-off is given here; in the data, active means max response mostly above about 13% (no sharp cut-off); inactive means mostly below about 14%.",
  "data": [
    {"assay": "Cycloheximide Counterscreen for Small Molecule Inhibitors of Shiga Toxin; further: read at 38.3 µM for the half of the compounds with a filed dose; 0% is about no effect", "settings": "cell reporter, cycloheximide protein synthesis inhibition counterscreen; hits give high values", "values": [
      {"compound": "Cc1cccn2c(=O)c3cc(C(=O)NC4CCCCC4)sc3nc12", "max response": "7.47%"},
      {"compound": "Cc1ccc(-n2cc3ccc([N+](=O)[O-])cc3n2)cc1", "max response": "46.9% (active)"},
      {"compound": "CC(=O)Nc1ccc(S(=O)(=O)Nc2nc(-c3ccc(C(C)(C)C)cc3)cs2)cc1", "max response": "-0.918%"},
      {"compound": "Cc1ccc(Nc2ccc(C(N)=O)cc2[N+](=O)[O-])cc1", "max response": "14.3% (active)"},
      {"compound": "C=CCSC(CC)(CC)C(N)=O", "max response": "-2.64%"},
      {"compound": "CCN(CC)S(=O)(=O)c1ccc(Cl)c(C(=O)NCCN2CCOCC2)c1", "max response": "-7.58%"},
      {"compound": "Cc1ccc(C2C(C#N)C(C#N)N3CCCN23)cc1", "note": "(stereo not drawn)", "max response": "14.4%"},
      {"compound": "CCCCCc1ccc(-c2ccc(C(=O)O)cc2)nc1", "max response": "79.8% (active)"},
      {"compound": "CC(C)CNS(=O)(=O)c1ccc(C(=O)Nc2ccc3c(c2)OCO3)cc1", "max response": "-0.729%"},
      {"compound": "COc1ccc(N(CC(=O)NCCSCc2cccc(Cl)c2)S(C)(=O)=O)cc1", "max response": "10.3%"},
      {"compound": "CCOc1c(OC)cccc1C(=O)NCC1(c2ccccc2)CCCC1", "max response": "-2.45%"},
      {"compound": "N#Cc1ccccc1NC(=O)c1ccc2c(c1)OCO2", "max response": "24.8% (active)"},
      {"compound": "N/C(=N\\OC(=O)Nc1ccccc1)c1ccno1", "max response": "24.5% (active)"},
      {"compound": "O=C(COc1ccc([N+](=O)[O-])cc1)Nc1cccc(C(=O)Nc2ccccc2C(=O)O)c1", "max response": "-6.64%"},
      {"compound": "O=C(C(NS(=O)(=O)c1cccc2nsnc12)c1ccccc1)N1CCN(c2ccccc2)CC1", "note": "(stereo not drawn)", "max response": "4.26%"},
      {"compound": "O=C(N/N=C/c1ccccn1)c1cccc(NC(=O)c2ccc(Cl)cc2)c1", "max response": "13%"},
      {"compound": "COC(=O)c1ccc(NCC(=O)c2ccccc2)cc1", "max response": "29.7% (active)"},
      {"compound": "O=C(CCc1ccccc1)Nc1cccc(-c2nnc(-c3ccco3)o2)c1", "max response": "1.83%"},
      {"compound": "Cn1c(SCC(=O)NC2CCCCC2)nnc1-c1cc2ccccc2o1", "max response": "10.2%"},
      {"compound": "O=C(Nc1c2c(nc3ccccc13)CCCC2)c1ccccc1Br", "max response": "-2.17%"},
      {"compound": "Cc1c(NC(=O)c2cccnc2)c(=O)n(-c2ccccc2)n1C", "max response": "-2.61%"},
      {"compound": "Cc1cc2ccccn2c1C(=O)c1cccc(S(=O)(=O)N2CCOCC2)c1", "max response": "-0.598%"},
      {"compound": "CCOC(=O)C1CCN(Cc2c(C(=O)N3CCOCC3)nc3c(C)cccn23)CC1", "max response": "-0.834%"},
      {"compound": "Cc1cc(/C=N/NC(=O)CC2(C)OCCO2)c(C)n1-c1ccc(Cl)c(Cl)c1", "max response": "-1.92%"},
      {"compound": "Cn1c(NC(=O)c2ccccc2)nc2ccccc21", "max response": "25.8% (active)"},
      {"compound": "COC(=O)c1ccccc1NC(=O)CSc1nnnn1C", "max response": "3.16%"},
      {"compound": "COCCCNc1nc2c(-c3cccc(C)c3)nnn2c2ccc(Cl)cc12", "max response": "11.5% (active)"},
      {"compound": "CC1C(=O)N(Cc2ccccc2)c2ccccc2N1C(=O)c1ccccc1", "note": "(stereo not drawn)", "max response": "5.44%"},
      {"compound": "Cc1ccc(OCC(=O)Nc2ccc(NC(=O)c3cccs3)cc2)c(C)c1", "max response": "-4.62%"},
      {"compound": "CCOc1ccc(C(C)=O)cc1CSc1nnc(-c2ccncc2)n1CCOC", "max response": "-6.17%"},
      {"compound": "O=C(NCCCN1CCOCC1)c1ccccc1NS(=O)(=O)c1ccc(F)cc1", "max response": "16.7% (active)"},
      {"compound": "N#Cc1ccc(S(=O)(=O)NCC(=O)OCC(=O)NCCc2ccccc2)cc1", "max response": "1.22%"},
      {"compound": "O=S(=O)(Nc1cccc(-n2cnnn2)c1)c1cnc(Cl)c(Cl)c1", "max response": "4.36%"},
      {"compound": "O=C(CN1C2=NCCN2c2ccccc21)c1cccs1", "max response": "4.8%"},
      {"compound": "O=C(COc1ccccc1Cl)N1CCCCCCC1", "max response": "4.62%"},
      {"compound": "CCC1OC(c2ccc([N+](=O)[O-])cc2)=Nc2ccccc21", "note": "(stereo not drawn)", "max response": "-5.5%"},
      {"compound": "O=C(NC(=S)Nc1cccc(-c2ccc(CO)o2)c1)c1cccs1", "max response": "12.5%"},
      {"compound": "CC(=O)NNC1=Nc2ccccc2N(C)C(C)C1", "note": "(stereo not drawn)", "max response": "-2.23%"},
      {"compound": "O=C(Nc1nncs1)c1ccccc1NS(=O)(=O)c1cccs1", "max response": "2.77%"},
      {"compound": "O=C(Cc1c(F)cccc1Cl)Nc1ncc([N+](=O)[O-])s1", "max response": "32.7% (active)"},
      {"compound": "CCOC(=O)CSc1nnc(CNc2ccc(F)cc2)o1", "max response": "-0.571%"},
      {"compound": "CCOC(=O)C1=C(N)N(c2ccc(C)cc2)C2=C(C(=O)CCC2)C1c1cccs1", "note": "(stereo not drawn)", "max response": "5.25%"},
      {"compound": "Cc1ccc2c(CC(=O)NCc3cccs3)coc2c1", "max response": "29.3% (active)"},
      {"compound": "COc1ccc(-c2nnc(SC(C)C#N)o2)cc1", "note": "(stereo not drawn)", "max response": "27.2%"},
      {"compound": "COc1ccccc1C1CCN(C(=S)Nc2ccc(Br)cc2)CC1", "max response": "21.5% (active)"},
      {"compound": "NC(=O)CC(NC(=O)Cc1ccc(Br)cc1)c1ccc(NC2CC3CCC2C3)c([N+](=O)[O-])c1", "note": "(stereo not drawn)", "max response": "8.14%"},
      {"compound": "C=CCOC(=O)C1=C(C)N=C2SCCC(=O)N2C1/C=C/c1ccccc1OC", "note": "(stereo not drawn)", "max response": "-1.27%"},
      {"compound": "CNC(=O)c1csc(-c2ccccc2)n1", "max response": "13.6% (active)"},
      {"compound": "CC1CCN(C(=O)c2ccc3c(=O)n4c(nc3c2)CCCCC4)CC1", "max response": "14.9%"},
      {"compound": "Nc1nonc1-c1noc(-c2ccc(Br)o2)n1", "max response": "1.8%"},
      {"compound": "O=C(N/N=C\\c1cc2c(cc1Cl)OCO2)c1ccc(Br)s1", "max response": "-4.62%"},
      {"compound": "COC(=O)[C@H](Cc1ccccc1)NC(=O)N1CC(C)OC(C)C1", "note": "(stereo partly drawn)", "max response": "0.915%"},
      {"compound": "COCCn1c(=S)[nH]c2cc(C(=O)NCCc3ccc(OC)c(OC)c3)ccc2c1=O", "max response": "-1.71%"}
    ]}
  ]
}
